Sampled rows, rich in hits. Any-hit rate of the full collection: about 10%.
G9a block: G9a (human) methyltransferase inhibition; Q96KQ7; G9a H3K9 monomethylation, AlphaScreen, 2 h; Potency, µM (top dose mostly 102 µM), for the others: top-dose activity, negative = inhibition, actives largely listed as inhibitors; 350,000 tested, 8.8% active; further: potency means the concentration at half of the fitted maximal effect; on the % scale 0 is the no-effect control and ±100 the full control effect; nearly all actives have a fitted effect of over 75% in size
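AlphaScreen read-out: biotin-H3K9 peptide (500 nM) methylation by 20 nM enzyme with 20 uM SAM, 2 h at room temperature after 15 min compound preincubation; anti-monomethyl H3K9 antibody plus donor/acceptor beads, 10 min dark.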
Six1-Eya2 blk: inhibitors of human Six1/Eya2 interaction | activity change, % (no concentration beside the values) | Q15475+O00167 | AlphaScreen GST-Six1/His-Eya2 binding, biochemical; stronger effect = lower value | 360,000 tested, 0.56% active; in the data active means activity change below about -65%; inconclusive means mostly about -30% to -63%; further: on the % scale 0 is the no-effect control and ±100 the full control effect
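AlphaScreen with GST-Six1 and His-Eya2 (5X mix: 250 nM and 500 nM), glutathione donor and nickel acceptor beads; buffer 50 mM Tris pH 8.0, 300 mM NaCl, 1 mM TCEP; 1 h at 37 C in the dark.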
JMJD2A Tudor: JMJD2A Tudor domain (human) inhibition | 390,000 tested, 4.4% active | Potency, µM (doses to about 114 µM), for inactives: at the highest dose activity change, negative = inhibition, most hits filed as inhibitors | AlphaScreen JMJD2A-Tudor / H3K4me3 peptide binding | O75164; further: potency means the concentration at half of the fitted maximal effect; on the % scale 0 is the no-effect control and ±100 the full control effect; nearly all actives have a fitted effect of over 50% in size
BAZ2B block: inhibitors of human BAZ2B bromodomain; Q9UIF8; AlphaScreen BAZ2B-H3K14Ac peptide displacement; Potency, µM (highest dose often 114 µM), for the others: at the top dose activity change, negative = inhibition, usual class: inhibitors; 360,000 tested, 4.4% active; further: potency means the concentration at half of the fitted maximal effect; on the % scale 0 is the no-effect control and ±100 the full control effect; nearly all actives have a fitted effect of over 60% in size
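Inhibition is scored as reduced AlphaScreen emission. The BAZ2B/b-H3(5-23)K14Ac complex (50 nM each) in PBS pH 7.4, 0.01% Tween-20 meets compound (up to 110 uM) for 30 min at RT before bead addition.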
CtBP-E1A inh: blocks the CtBP interaction with E1A. activity change, % (no concentration beside the values). AlphaScreen GST-E1A/His-CtBP binding, 1536-well; stronger effect = lower value. 340,000 tested, 0.49% active; in the data active means activity change below about -65%; inconclusive means mostly about -30% to -63%; further: on the % scale 0 is the no-effect control and ±100 the full control effect
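AlphaScreen with 125 nM GST-E1A and 125 nM His-CtBP (5X stocks) in Tris pH 8.0, 300 mM NaCl, BSA, Tween 20, TCEP. Compounds preincubated 2 h at 37 deg C, then glutathione donor/nickel acceptor beads added for 1 h at 37 deg C in dark.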
HP1b binding inh: HP1-beta chromodomain-methylated histone interaction inhibition; AlphaScreen HP1-beta / biotin-H3K9me3 peptide binding; Potency, µM (series often up to 114 µM), without a hit: at the top dose activity change, negative = inhibition, most hits filed as inhibitors; P83916; 390,000 tested, 0.56% active; further: potency means the concentration at half of the fitted maximal effect; nearly all actives have a fitted effect of over 70% in size
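AlphaScreen: HP1-beta (50 nM) preformed 30 min with biotin-H3(1-18)K9me3 peptide (50 nM) in PBS pH 7.4, 0.01% Tween-20. Compound added for 30 min at RT, then streptavidin donor/nickel chelate acceptor beads (10 ug/mL) for 30 min.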
* hit, by the source's call; ? = inconclusive; . = not tested or not shown; [ ] = dose if it differs, or a comment. Unless noted, the call rests on the fitted dose curve; in most records, active means well fitted inhibition curve with a large enough effect; inconclusive means small, poorly fitted or top-dose-only effect; inactive means no such curve, though single readings can be large or run the other way.

SMILES	G9a block	Six1-Eya2 blk	JMJD2A Tudor	BAZ2B block	CtBP-E1A inh	HP1b binding inh
O=C(O)C1Nc2ccc(Br)cc2C2C=CCC12 (stereo not drawn)	1.8µM*	-6	20µM*	3.2µM*	.	18µM*
CC1=C(C(=O)OCC2CCCO2)C(c2ccc(C)o2)C2=C(CC(c3ccc(N(C)C)cc3)CC2=O)N1 (stereo not drawn)	11µM*	.	.	40µM*	.	.
CSc1ncc(C(=O)NCc2ccc(C)cc2)c(-c2ccccc2)n1	-7%[59 µM]	.	-10%	-6%	.	16%
CCOC(=O)c1ccc(NC(=O)CC2Nc3cc(C)c(C)cc3NC2=O)cc1 (stereo not drawn)	-12%[59 µM]	.	-18%	-12%	.	14%
Fc1ccc2[nH]c3c(NCc4ccco4)ncnc3c2c1	.	.	-33%	.	.	-20%
Cc1oc2ccccc2c1CC(=O)NCCCN(C)C	50µM*	6	-21%	?	.	59%
O=C(N/N=C/c1cccs1)c1ccccn1	6.3µM*	-11	-14%	?	-27	16%
C=CCNc1nc(C(=O)OCC(=O)Nc2cc(S(C)(=O)=O)ccc2Cl)cs1	45µM*	-5	-2%	7%	4	32%
COc1ccc2[nH]c3c(N4CCc5ccccc5C4)ncnc3c2c1	45µM*	-20	?	?	-22	-18%
CNC(=O)c1ccc(NC(=O)c2nsc3ccccc23)cc1	2%[59 µM]	.	-10%	-2%	.	42%
CCn1cc(S(=O)(=O)c2ccc(C)cc2)[nH]c1=O	17%	2	-15%	-38%	0	18%
O=C(NCc1cccnc1)c1cc2nc(-c3cccs3)cc(C(F)(F)Cl)n2n1	50µM*	-10	-6%	-36%	-7	45%
C=C1NC(=O)c2cc(CN(C)c3ccc(C(=O)N[C@@H](CCC(=O)O)C(=O)O)s3)ccc2N1	11%[59 µM]	.	.	.	.	.
O=C(/C=C/c1ccco1)NC(=S)Nc1ccc(C(=O)O)cc1	10µM*	?	35µM*	32µM*	-2	71µM*
Cc1cc(N2CCN(C)CC2)nc(=S)[nH]1	40µM*	2	-9%	-30%	8	54%
COc1ccc(NC(=O)CSc2ccc(-c3cccs3)nn2)cc1	10µM*	.	-20%	-17%	.	5%
CCN(CC)c1ccc(C=NCCNS(=O)(=O)c2ccc(C)cc2)cc1	?	19	10%	20%	0	13%
COc1ccc(NC(=O)Cn2nnc(C(=O)NCc3cccs3)c2N)c(OC)c1	0%[59 µM]	7	22µM*	-16%	-11	-19%
Cc1c(C(=O)NCc2c(F)cc(F)cc2F)oc2ccc(S(=O)(=O)N3CCOCC3)cc12	3%[59 µM]	-4	22µM*	7%	9	-4%
CN(C)CCCn1c(=S)[nH]c2sc3c(c2c1=O)CCCC3	7.9µM*	-21	22µM*	?	3	?
Cc1cccc(-c2ccc(NC(=O)C3CCN(CC4CC4)CC3)cc2)c1	.	0	-27%	-5%	2	22%
CCOC(=O)c1cccnc1	16%[59 µM]	.	.	.	.	.
CCCCCCCC(=O)O	23%[59 µM]	2	-5%	.	7	37%
COc1ccc(C(CCN2CCCC(C)C2)c2c(OC)cc(OC)c3c2OC(=O)CC3c2cc(OC)c(OC)c(OC)c2)cc1 (stereo not drawn)	-6%[59 µM]	-6	-21%	-24%	-6	7%
COc1cccc(/C=C2/CCC(CN(C)C)C2=O)c1 (stereo not drawn)	.	-17	79µM*	.	1	?
SMILES	G9a block	Six1-Eya2 blk	JMJD2A Tudor	BAZ2B block	CtBP-E1A inh	HP1b binding inh
COCCCNCCOCCOc1ccc(C)cc1Br	?	3	50µM*	?	7	19%
CCC(C)NCCCCOc1ccc(Br)cc1 (stereo not drawn)	8.9µM*	-1	1.6µM*	?	-9	?
C#CCOCCOCCOCCNc1nc(N2CCN(C(=O)CCCCCCCCCCNC(=O)[C@H](CCCCN)n3cc(C)nn3)CC2)nc(N2CCN(C(=O)CCCCCCCCCCNC(=O)[C@@H]([C@H](C)O)n3cc(C)nn3)CC2)n1	-4%[2.33 µM]	-3	56µM*	-37%	-8	-22%
O=C(Nc1cccc(-c2cccc(Cl)c2)c1)C1CCN(Cc2ccccn2)CC1	45µM*	2	-31%	6%	13	46%
COc1ccc(OC)c(CNC(=O)C2CCN(S(=O)(=O)c3ccc4[nH]c(=O)oc4c3)CC2)c1	7%[59 µM]	.	-29%	-14%	.	-2%
C(=N\NCc1ccccc1)/c1ccc2ncccc2c1	-53%	8	-27%	-33%	.	39%
CCN(CC)c1ccc(NC(=S)NC(=O)c2ccco2)cc1	28µM*	-70*	28µM*	18µM*	3	45µM*
COc1ccc(NS(=O)(=O)c2cc(Br)cc3c2N(C(C)=O)CC3)cc1	-14%	0	-14%	-21%	-4	26%
Cc1ccccc1C(=O)Nc1nnc(S(=O)(=O)N2CCc3ccccc32)s1	-24%[59 µM]	.	-19%	-38%	.	22%
Cc1ccc(SCCNC(=O)CN(c2ccccc2)S(=O)(=O)N(C)C)cc1	6%[59 µM]	.	8%	1%	.	29%
CCc1ccc(C2C(C(=O)Nc3ccccc3OC)=C(C)Nc3c(C(=O)Nc4ccc(C)cc4)cnn32)cc1 (stereo not drawn)	?	.	-32%	1%[57.1 µM]	.	-14%
CC(C)NS(=O)(=O)c1ccc2[nH]c3nc(SCC(=O)Nc4ccc(F)c(F)c4)nnc3c2c1	.	.	-23%	.	.	36%
COc1ccc(C(=O)N/N=C/c2ccc(OC)c(COc3ccccc3)c2)cc1	31%	-11	-18%	-27%	-10	24%
COc1cc(/C=C2\SC(=S)N(CC(=O)Nc3ccc(O)cc3)C2=O)cc(OC)c1OC	9%	-7	-5%	-14%	.	38%
c1ccc(-c2nnc(-c3ccccn3)s2)nc1	-117%[59 µM]	-8	?	?	0	-15%
O=C(OCc1nc2scc(-c3ccccc3)c2c(=O)[nH]1)c1ccco1	?	-14	-18%	8%	-3	20%
